Measurements taken from PubChem BioAssay.
Inconclusive results are not listed. Activity calls are given as the source filed them. Unless noted, how the calls were made is not given here.

Legend:
[1] = growth inhibition of DIPG glioma cells, dose response, cell-based, SU-DIPG-XIII, MIPE4.0, CellTiter-Glo, qHTS (AID 1347061; cut-off not given, nearly all actives have AC50 up to about 37 µM;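 further: cells exposed to compound for 48 hours before readout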); details: SU-DIPG-XIII viability, CellTiter-Glo ATP luminescence
[2] = system: Hepatitis C virus NS3 helicase; assay: HCV NS3 helicase inhibitors, primary screen, biochemical, fluorescence polarization, LOPAC1280 library (AID 687035; in the data active means inhibition above about 37%); details: Purified HCV NS3 helicase, Cy5-dT15 ssDNA binding fluorescence polarization; stronger effect = higher value; concentration not given here
[3] = Cy5 fluorescence quenching or enhancement artefacts, artefact control for HCV NS3 helicase inhibitor project, biochemical, LOPAC1280 (AID 687037); details: Cy5-DNA-NS3h complex fluorescence interference counterscreen
[4] = modifiers of HSF1 nuclear foci, imaging, Selleck Cancer Library (AID 1347162; in the data active means plate-normalised HSF1 focus index below about 0.46); details: human cells, at 10 µM; SSMD: measured here: HSF1 foci SSMD mean; cell count: measured here: cell number; plate-normalised HSF1 focus index: stronger effect = lower value
[5] = molecular target: NAD(+) hydrolase SARM1 (Homo sapiens) (UniProt Q6SZW1); assay: SARM1 TIR NADase inhibitors, cell lysate, NAD-Glo luminescence (AID 1508614;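 active means compound whose remaining NAD level is above about 45 nM, limit read from the data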); details: SAM-TIR HEK293T lysate NADase, at 1 µM, stronger effect = higher value
Chain of NAD(+) hydrolase SARM1 (Homo sapiens) (Q6SZW1 whole entry, looked up): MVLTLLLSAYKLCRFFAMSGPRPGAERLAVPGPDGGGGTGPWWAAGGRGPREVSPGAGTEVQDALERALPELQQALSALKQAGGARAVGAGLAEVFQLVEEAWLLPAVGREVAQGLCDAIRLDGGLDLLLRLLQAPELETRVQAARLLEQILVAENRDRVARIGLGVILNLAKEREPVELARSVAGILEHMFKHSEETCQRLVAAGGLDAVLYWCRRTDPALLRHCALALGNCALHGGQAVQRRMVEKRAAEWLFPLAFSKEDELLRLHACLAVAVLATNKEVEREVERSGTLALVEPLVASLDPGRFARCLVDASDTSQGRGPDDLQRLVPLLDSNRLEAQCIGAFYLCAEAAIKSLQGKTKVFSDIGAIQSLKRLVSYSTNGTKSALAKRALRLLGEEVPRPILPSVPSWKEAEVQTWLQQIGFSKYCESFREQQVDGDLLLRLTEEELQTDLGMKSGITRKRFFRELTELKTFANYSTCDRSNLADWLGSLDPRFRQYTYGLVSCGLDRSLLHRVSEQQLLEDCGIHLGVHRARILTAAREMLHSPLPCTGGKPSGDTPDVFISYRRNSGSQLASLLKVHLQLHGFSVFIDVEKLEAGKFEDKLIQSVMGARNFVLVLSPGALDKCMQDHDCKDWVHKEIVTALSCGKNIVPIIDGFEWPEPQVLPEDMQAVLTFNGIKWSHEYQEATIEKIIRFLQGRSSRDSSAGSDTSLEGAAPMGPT

[6] = growth inhibition of DIPG glioma cells, dose response, cell-based, SU-DIPG-XIII, MIPE5.0, CellTiter-Glo, qHTS (AID 1347064; cut-off not given, nearly all actives have AC50 up to about 23 µM;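 on AC50: cells exposed to compound for 48 hours before the viability read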); details: SU-DIPG-XIII viability, CellTiter-Glo ATP luminescence
[7] = LFS_MB_P medulloblastoma growth inhibition, cell-based, chromothripsis tumors, cisplatin or BGB combos (AID 1671449; in the data active means inhibition above about 80%;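 further: cells exposed for 96 hours; 0% = vehicle DMSO and 100% = killing by high DMSO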); details: LFS_MB_P medulloblastoma cells
[8] = HDN33 neuroblastoma growth inhibition, cell-based, chromothripsis tumors, cisplatin or BGB combos (AID 1671450; in the data active means inhibition above about 80%;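 further: cells exposed to compound for four days; 0% = vehicle DMSO and 100% = cell killing by high DMSO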); details: HDN33 neuroblastoma cells, stronger effect = higher value
[9] = ICB984 medulloblastoma cell growth inhibition, synergistic combos for chromothripsis tumors, cisplatin or BGB combos (AID 1671451); details: ICB984 medulloblastoma cells, drug combinations, stronger effect = higher value;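 further: cells exposed for 96 hours before readout; 0% = vehicle DMSO and 100% = killing by high DMSO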
[10] = LFS_MB_1R medulloblastoma cell growth inhibition, synergistic combos for chromothripsis tumors, cisplatin or BGB combos (AID 1671452; in the data active means inhibition above about 80%;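 further: cells exposed for 96 hours before readout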); details: LFS_MB_1R medulloblastoma cells, stronger effect = higher value
[11] = HTB85 osteosarcoma cell growth inhibition, synergistic combos for chromothripsis tumors, BGB or cisplatin IC20 combos (AID 1671453; in the data active means inhibition above about 80%;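 further: cells exposed for 96 hours before readout; 0% = vehicle DMSO and 100% = high DMSO killing control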); details: HTB85 osteosarcoma cells, drug combinations, stronger effect = higher value
[12] = CRL2098 osteosarcoma cell growth inhibition, synergistic combos for chromothripsis tumors, BGB or cisplatin IC20 combos (AID 1671454; in the data active means inhibition above about 80%;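 further: cells exposed for 96 h before readout; 0% = vehicle DMSO and 100% = killing by high DMSO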); details: CRL2098 osteosarcoma cells, drug combinations, stronger effect = higher value
[13] = HD-MB03 medulloblastoma cell growth inhibition, synergistic combos for chromothripsis tumors, BGB or cisplatin IC20 combos (AID 1671455; in the data active means inhibition above about 83%;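 further: 0% = vehicle DMSO and 100% = high DMSO as cytotoxic control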); details: HD-MB03 medulloblastoma cells, stronger effect = higher value
[14] = UWB1.289 ovarian carcinoma cell growth inhibition, synergistic combos for chromothripsis tumors, BGB or cisplatin combos (AID 1671456; in the data active means inhibition above about 80%;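 further: cells exposed to compound for four days; 0% = vehicle DMSO and 100% = killing by high DMSO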); details: UWB1.289 ovarian carcinoma cells, stronger effect = higher value
[15] = MDA-MB-436 breast carcinoma cell growth inhibition, synergistic combos for chromothripsis tumors, BGB or cisplatin combos (AID 1671458); details: MDA-MB-436 breast carcinoma growth inhibition, drug combinations, stronger effect = higher value;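 further: cells exposed for 96 hours; 0% = vehicle DMSO and 100% = killing by high DMSO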
[16] = growth inhibition of BT084 medulloblastoma cells, cell-based, ICGC_MB145, cisplatin and BGB IC40 combos (AID 1671461; in the data active means inhibition above about 80%;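 further: cells exposed to drugs for 96 hours; 0% = vehicle DMSO and 100% = high DMSO full killing control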); details: drug combinations, stronger effect = higher value
[17] = growth inhibition of RCMB18 medulloblastoma cells, cell-based, cisplatin and BGB IC40 combos (AID 1671462; in the data active means inhibition above about 80%;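 further: cells exposed to compound for four days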); details: stronger effect = higher value
[18] = growth inhibition of CRL1545 osteosarcoma cells, cell-based, cisplatin and BGB IC20 combos (AID 1671464; in the data active means inhibition above about 80%;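 further: cells exposed to compound for 96 hours before readout; 0% = vehicle DMSO and 100% = high DMSO killing control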); details: stronger effect = higher value
[19] = circadian clock period modulators, cell-based, LOPAC library, luminescence reporter (AID 2774); details: circadian reporter cells, at 7 µM, actives lie on both sides;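 further: values are relative to mean of DMSO wells on each plate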
[20] = measured here: combination with BGB IC40, at 0.05 µM
[21] = measured here: with BGB IC20 combination, at 0.5 µM
[22] = measured here: with cisplatin IC20 combination, at 0.5 µM
[23] = measured here: combination with cisplatin, at 0.5 µM

O[C@@H](CNC[C@H](O)[C@H]1CCc2cc(F)ccc2O1)[C@@H]1CCc2cc(F)ccc2O1
outcome [1]: inactive

COc1cccc(N(C)C(=S)Oc2ccc3c(c2)CCCC3)n1
outcome [1]: inactive

C[C@]12CC[C@@H]3c4ccc(O)cc4C[C@@H](CCCCCCCCCS(=O)CCCC(F)(F)C(F)(F)F)[C@H]3[C@@H]1CC[C@@H]2O (stereo partly drawn)
inhibition [2]: 0% (inactive)
fluorescence ratio (interference) [3]: 0.9 (inactive)
outcome [1]: inactive
SSMD [4]: 2.09
cell count [4]: 7000
plate-normalised HSF1 focus index [4]: 1.13 (inactive)
remaining NAD [5]: 10 nM (inactive)

Cc1c(C(=O)NN2CCCCC2)nn(-c2ccc(Cl)cc2Cl)c1-c1ccc(Cl)cc1
AC50 [1]: 20.9 µM (active)

CCCCC(CC)COC(=O)C(C#N)=C(c1ccccc1)c1ccccc1 (stereo not drawn)
remaining NAD [5]: 10 nM (inactive)

O=c1[nH]c(=O)n([C@H]2C[C@H](O)[C@@H](CO)O2)cc1C(F)(F)F
outcome [1]: inactive
outcome [6]: inactive
remaining NAD [5]: 10 nM (inactive)
inhibition ([7]; at 0.5 µM, stronger effect = higher value): 36.4% (inactive)
inhibition ([7]; measured here: combination with BGB IC20, at 0.005 µM): -2.27%
inhibition ([7]; measured here: combination with BGB IC40, at 0.005 µM): -21%
inhibition [7, 20]: -26.7%
inhibition ([7]; measured here: combination with cisplatin, at 0.5 µM, stronger effect = higher value): 71.9%
inhibition ([7]; measured here: combination with cisplatin, at 5 µM, stronger effect = higher value): -10%
inhibition ([8]; BGB combo, at 5 µM): 76.1%
inhibition ([8]; at 0.5 µM): -26.4% (inactive)
inhibition ([8]; cisplatin combo, at 5 µM): 74.4%
inhibition [8, 21]: -34.8%
inhibition [8, 22]: -33.1%
inhibition ([8]; single agent, at 5 µM): 78.3%
inhibition ([9]; BGB IC20 combo, at 0.005 µM): -20%
inhibition ([9]; BGB IC40 combo, at 0.005 µM): -34.3%
inhibition ([9]; BGB IC40 combo, at 0.05 µM): -24%
inhibition ([9]; at 0.5 µM): -27.9% (inactive)
inhibition ([9]; cisplatin combo, at 0.05 µM): -27.5%
inhibition ([9]; cisplatin combo, at 0.5 µM): -36.1%
inhibition ([9]; cisplatin combo, at 5 µM): -29.6%
inhibition ([9]; measured here: 5 uM single agent, at 5 µM): -19.3%
inhibition ([10]; at 0.5 µM): -42% (inactive)
inhibition [10, 20]: -48.3%
inhibition [10, 23]: -37.1%
inhibition ([10]; measured here: combination with cisplatin, at 5 µM): -50.8%
inhibition ([11]; at 0.5 µM): -26.4% (inactive)
inhibition ([11]; measured here: with BGB IC20, at 0.5 µM): -56.9%
inhibition ([11]; measured here: with BGB IC20, at 5 µM): -39.6%
inhibition ([11]; measured here: with cisplatin IC20, at 0.5 µM): -12.8%
inhibition ([11]; measured here: with cisplatin IC20, at 5 µM): 1.86%
inhibition ([11]; single agent, at 5 µM): 7.02%
inhibition ([12]; at 0.5 µM): -101% (inactive)
inhibition ([12]; measured here: combination with BGB at IC20, at 0.5 µM): -90.6%
inhibition ([12]; measured here: combination with cisplatin at IC20, at 0.5 µM): -100%
inhibition ([13]; at 0.5 µM): 46.7% (inactive)
inhibition ([13]; measured here: combo with BGB at IC20, at 0.5 µM): 44.2%
inhibition ([13]; measured here: combo with cisplatin at IC20, at 0.5 µM): 72.4%
inhibition ([14]; at 0.5 µM): -11.1% (inactive)
inhibition ([14]; measured here: inhibition with BGB combination, at 0.05 µM): -14.4%
inhibition ([14]; measured here: inhibition with cisplatin combination, at 0.05 µM): -6.35%
inhibition ([15]; at 0.5 µM): -22.5% (inactive)
inhibition ([15]; measured here: BGB combination, at 0.5 µM): -18.8%
inhibition ([15]; measured here: BGB combination, at 5 µM): 1.19%
inhibition ([15]; measured here: cisplatin combination, at 0.5 µM): -44.6%
inhibition ([15]; measured here: cisplatin combination, at 5 µM): 12.8%
inhibition ([16]; at 0.5 µM): -27.4% (inactive)
inhibition ([16]; cisplatin combination, at 0.5 µM): -13.4%
inhibition ([16]; cisplatin combination, at 5 µM): -12.4%
inhibition ([16]; measured here: BGB IC40 combination 0.05 uM, at 0.05 µM): -6.58%
inhibition ([16]; single agent, at 5 µM): -41.3%
inhibition ([17]; at 0.5 µM): -14.2% (inactive)
inhibition ([17]; cisplatin combo, at 5 µM): -41.9%
inhibition ([17]; measured here: BGB IC40 combination, at 0.05 µM): -13.9%
inhibition [17, 23]: -28.5%
inhibition ([17]; single agent, at 5 µM): -39.2%
inhibition ([18]; at 0.5 µM): -43.3% (inactive)
inhibition [18, 21]: -61.7%
inhibition [18, 22]: -37.1%
inhibition ([18]; single agent, at 0.05 µM): -89%
inhibition ([18]; single agent, at 5 µM): 33.7%

C[C@@H]1C[C@H]2[C@@H]3CCC4=CC(=O)C=C[C@]4(C)[C@@]3(Cl)[C@@H](O)C[C@]2(C)[C@@]1(OC(=O)c1ccco1)C(=O)CCl
remaining NAD [5]: 10 nM (inactive)

O=C(OC1C[C@H]2CC[C@@H](C1)[N+]21CCCC1)C(O)(c1ccccc1)c1ccccc1 (stereo partly drawn)
remaining NAD [5]: 10 nM (inactive)

COC(=O)C1=C(C)NC(C)=C(C(=O)OCCN2CCN(C(c3ccccc3)c3ccccc3)CC2)C1c1cccc([N+](=O)[O-])c1 (stereo not drawn)
AC50 [6]: 8.33 µM (active)
remaining NAD [5]: 10 nM (inactive)

C=CCc1cc(OC)c(O)c(C(=O)NCCO)c1
outcome [1]: inactive

N[C@@H](CC(=O)O)C(=O)O
period change [19]: 0.065 h (inactive)
inhibition [2]: 0% (inactive)
fluorescence ratio (interference) [3]: 0.9 (inactive)
remaining NAD [5]: 10 nM (inactive)

NC(N)=NCCC[C@H](N)C(=O)O
period change [19]: -0.2 h (inactive)
inhibition [2]: -3% (inactive)
fluorescence ratio (interference) [3]: 1 (inactive)
remaining NAD [5]: 10 nM (inactive)

COC(=O)C1=C(C)NC(C)=C(C(=O)OC(C)(C)CN(C)CCC(c2ccccc2)c2ccccc2)C1c1cccc([N+](=O)[O-])c1 (stereo not drawn)
inhibition [2]: 3% (inactive)
fluorescence ratio (interference) [3]: 1 (inactive)

C(=C\c1ccccc1)/CN1CCN(C(c2ccccc2)c2ccccc2)CC1
period change [19]: 0.12 h (inactive)
inhibition [2]: 1% (inactive)
fluorescence ratio (interference) [3]: 1 (inactive)
remaining NAD [5]: 10 nM (inactive)

CC(=O)[C@@]1(O)CC[C@H]2[C@@H]3CCC4=CC(=O)CC[C@]4(C)[C@H]3CC[C@@]21C
period change [19]: 0.035 h (inactive)
inhibition [2]: 0% (inactive)
fluorescence ratio (interference) [3]: 1 (inactive)

COC(=O)[C@@H](N)Cc1ccc(O)c(O)c1
period change [19]: 0.105 h (inactive)
inhibition [2]: -2% (inactive)
fluorescence ratio (interference) [3]: 1 (inactive)

CC(C)(C)c1ccc(C(=O)CCCN2CCC(OC(c3ccccc3)c3ccccc3)CC2)cc1
inhibition [2]: 3% (inactive)
fluorescence ratio (interference) [3]: 1 (inactive)

COc1ccc(CCN(C)CCCC(C#N)(c2cc(OC)c(OC)c(OC)c2)C(C)C)cc1OC (stereo not drawn)
period change [19]: -0.105 h (inactive)
inhibition [2]: -1% (inactive)
fluorescence ratio (interference) [3]: 1 (inactive)

CCN1CCc2nc(N)oc2CC1
period change [19]: 0.015 h (inactive)
inhibition [2]: -3% (inactive)
fluorescence ratio (interference) [3]: 1 (inactive)

NC(=O)c1cn(Cc2c(F)cccc2F)nn1
inhibition [2]: -5% (inactive)
fluorescence ratio (interference) [3]: 1 (inactive)
